We go through four compounds from PubChem BioAssay.

The nature of test [1]: anti-His antibody binders, primary screen, artefact control for SMM control protein annotation, biochemical, small-molecule microarray, 635 nm fluorescence (AID 1128).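 Also: score merges feature fluorescence with signal-to-noise for each printed compound spot.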 To be noted: anti-His Alexa647 antibody binding, higher = more signal.
Test [2] deals with Human papillomavirus type 1a E7 protein (residues 1-88). The test can be described thus: HPV1a E7 small-molecule binders, primary screen, biochemical, small-molecule microarray, residues 1-88, 635 nm (AID 1129). To be noted: small-molecule microarray binding, fluorescence 635 nm; higher = more signal.
For test [3], the target named is Focal adhesion kinase 1 (Homo sapiens) (UniProt Q05397). The test can be described thus: small-molecule microarray binders of FAK, primary screen, biochemical, 635/667 nm fluorescence, BSA, DTT (AID 1130).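 Also: composite of spot emission at 667 nm and signal to noise over triplicate slides.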 Conditions: PTK2 binding, 635 nm fluorescence, higher = more signal.
Sequence of Focal adhesion kinase 1 (Homo sapiens) (Q05397 whole entry, looked up): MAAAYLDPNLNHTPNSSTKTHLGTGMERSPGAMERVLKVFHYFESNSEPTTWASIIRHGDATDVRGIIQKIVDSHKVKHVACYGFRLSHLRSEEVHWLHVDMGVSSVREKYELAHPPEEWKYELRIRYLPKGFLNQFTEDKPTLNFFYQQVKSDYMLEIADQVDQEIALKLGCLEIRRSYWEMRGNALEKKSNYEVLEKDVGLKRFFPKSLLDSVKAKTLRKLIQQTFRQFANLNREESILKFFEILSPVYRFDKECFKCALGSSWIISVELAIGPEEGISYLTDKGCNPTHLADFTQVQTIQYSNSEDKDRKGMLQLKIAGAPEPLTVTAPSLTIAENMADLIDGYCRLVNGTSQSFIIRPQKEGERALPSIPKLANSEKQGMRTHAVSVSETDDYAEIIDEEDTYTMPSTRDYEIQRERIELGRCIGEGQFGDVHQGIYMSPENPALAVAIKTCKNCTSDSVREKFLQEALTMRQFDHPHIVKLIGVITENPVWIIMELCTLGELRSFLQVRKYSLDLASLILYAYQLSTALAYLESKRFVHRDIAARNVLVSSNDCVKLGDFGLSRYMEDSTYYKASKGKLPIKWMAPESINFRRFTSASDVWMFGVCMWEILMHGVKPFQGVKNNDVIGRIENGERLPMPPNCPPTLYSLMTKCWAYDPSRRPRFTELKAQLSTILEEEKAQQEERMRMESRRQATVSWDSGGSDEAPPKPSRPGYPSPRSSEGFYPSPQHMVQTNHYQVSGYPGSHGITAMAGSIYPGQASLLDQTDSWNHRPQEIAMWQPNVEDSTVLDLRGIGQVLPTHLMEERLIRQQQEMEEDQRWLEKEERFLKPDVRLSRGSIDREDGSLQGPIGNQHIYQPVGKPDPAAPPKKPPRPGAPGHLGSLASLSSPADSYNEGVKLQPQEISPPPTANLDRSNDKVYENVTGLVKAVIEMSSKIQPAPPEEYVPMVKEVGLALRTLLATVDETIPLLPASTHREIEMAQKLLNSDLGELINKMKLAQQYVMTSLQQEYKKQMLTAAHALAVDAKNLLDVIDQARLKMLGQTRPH
Test [4] concerns Fibrinogen (Alexa647-labelled). The test can be described thus: fibrinogen binders on compound microarrays, profiling panel, artefact control for SMM control-protein annotation, biochemical, small-molecule microarray, 635/667 nm fluorescence (AID 1131).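 Also: z-score merges 667 nm fluorescence with per-spot signal-to-noise over triplicate slides.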 Conditions: fibrinogen-A647 binding fluorescence, higher = more signal.
The target of test [5] is Follistatin (Homo sapiens) (UniProt P19883). The test can be described thus: follistatin binders on small-molecule microarrays, primary screen, biochemical, small-molecule microarray, 635/667 nm fluorescence (AID 1132). Conditions: FST binding, 635 nm fluorescence, higher = more signal.
Sequence of Follistatin (Homo sapiens) (P19883 whole entry, looked up): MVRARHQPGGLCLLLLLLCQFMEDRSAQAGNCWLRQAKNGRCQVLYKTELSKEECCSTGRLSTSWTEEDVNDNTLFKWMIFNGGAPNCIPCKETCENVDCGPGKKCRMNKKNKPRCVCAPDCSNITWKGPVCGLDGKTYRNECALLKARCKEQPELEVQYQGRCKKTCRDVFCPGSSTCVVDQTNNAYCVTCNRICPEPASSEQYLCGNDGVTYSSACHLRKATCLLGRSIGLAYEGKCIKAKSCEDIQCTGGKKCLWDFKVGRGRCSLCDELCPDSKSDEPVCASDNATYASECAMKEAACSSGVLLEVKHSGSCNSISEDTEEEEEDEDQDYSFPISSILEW
For test [6], the target named is Fibroblast growth factor 2 (Homo sapiens) (UniProt P09038). The test can be described thus: FGF2 binders on small-molecule microarrays, primary screen, biochemical, small-molecule microarray, 635/667 nm fluorescence (AID 1133). To be noted: small-molecule microarray binding, FGF2, fluorescence 635/667; higher = more signal.
Sequence of Fibroblast growth factor 2 (Homo sapiens) (P09038 whole entry, looked up): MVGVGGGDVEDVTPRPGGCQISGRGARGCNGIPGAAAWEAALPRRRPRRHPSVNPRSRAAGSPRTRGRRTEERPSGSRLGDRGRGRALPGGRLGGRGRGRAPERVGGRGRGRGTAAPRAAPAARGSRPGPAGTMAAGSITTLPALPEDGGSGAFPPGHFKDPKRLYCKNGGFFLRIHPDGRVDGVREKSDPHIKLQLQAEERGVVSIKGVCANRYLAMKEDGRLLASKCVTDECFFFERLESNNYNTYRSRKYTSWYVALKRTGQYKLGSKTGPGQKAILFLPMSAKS
Test [7] is described as follows: mitochondrial membrane potential change in A549 cells, profiling panel, cell-based, JC-1 fluorescence, basal, 24 h, 100 nL (AID 1138).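 Also: A549 lung adenocarcinoma cells under basal conditions with no added stimulus; test concentration not given here.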 To be noted: higher = more signal.
A further test has as its system Lefty1. The test can be described thus: Lefty1 binders on small-molecule microarrays, primary screen, biochemical, small-molecule microarray, 635/667 nm fluorescence (AID 1139). Conditions: small-molecule microarray binding, fluorescence 635/667; higher = more signal.
Test [8] deals with wheat germ agglutinin (Triticum aestivum), Alexa647-labelled. The test can be described thus: wheat germ agglutinin binders on compound microarrays, profiling panel, artefact control for SMM control-protein annotation, biochemical, small-molecule microarray, 635/667 nm fluorescence (AID 1140).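 Also: score merges 667 nm feature emission with signal to noise over triplicate slides.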 To be noted: WGA-A647 binding, 635 nm fluorescence, higher = more signal.
The target in test [9] is Luciferin 4-monooxygenase (Photinus pyralis) (UniProt P08659). The test can be described thus: firefly luciferase enzyme inhibitors, primary screen, biochemical, luminescence, purified enzyme, 2006 set (AID 1141).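 Also: cell-free assay with purified firefly luciferase at 100 ng per well in PBS; test concentration not given here.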 To be noted: SteadyGlo luminescence, 30 min, higher = more signal, called active from +8 up or from −8 down.
Sequence of Luciferin 4-monooxygenase (Photinus pyralis) (P08659 whole entry, looked up): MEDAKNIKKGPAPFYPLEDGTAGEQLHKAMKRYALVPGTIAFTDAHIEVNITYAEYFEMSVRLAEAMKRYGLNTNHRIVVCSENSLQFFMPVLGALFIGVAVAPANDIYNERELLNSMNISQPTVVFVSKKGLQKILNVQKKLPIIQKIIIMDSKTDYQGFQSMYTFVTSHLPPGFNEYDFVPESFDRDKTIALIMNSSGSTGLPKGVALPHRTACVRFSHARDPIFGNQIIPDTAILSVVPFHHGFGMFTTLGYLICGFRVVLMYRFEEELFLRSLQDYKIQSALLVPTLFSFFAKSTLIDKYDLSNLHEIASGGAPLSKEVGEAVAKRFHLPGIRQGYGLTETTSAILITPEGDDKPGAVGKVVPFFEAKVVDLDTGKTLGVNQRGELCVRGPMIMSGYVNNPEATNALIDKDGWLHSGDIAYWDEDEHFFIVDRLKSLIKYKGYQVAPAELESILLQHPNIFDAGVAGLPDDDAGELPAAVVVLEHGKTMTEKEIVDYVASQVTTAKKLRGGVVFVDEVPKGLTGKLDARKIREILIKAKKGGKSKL
In test [10] the test system is Wnt5a (protein binding on small-molecule microarray). The test can be described thus: Wnt5a binders on small-molecule microarray, primary screen, biophysical, 635/667 nm fluorescence (AID 1142).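 Also: fluorescence read at 667 nm with signal to noise per printed feature.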 Conditions: 635 nm fluorescence, higher = more signal.
Test [11] is described as follows: cell viability in Huh7 cells, primary screen, cytotoxicity control for HCV replication inhibitor project, CellTiter-Glo luminescence, basal, 48 h (AID 1143).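 Also: Huh7 hepatoma cells carrying a hepatitis C replication reporter with no stimulus; test concentration not given here.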 Conditions: Huh7 HCV replicon, higher = more signal, called active from +8 up or from −8 down.
Test [12] can be described thus: P. aeruginosa biofilm formation inhibitors, primary screen, PAO1 strain, BacTiter-Glo luminescence, LB-PBS (AID 1144). Conditions: 12 h, higher = more signal.
The nature of test [13]: CREB reporter modulators without forskolin, primary screen, cell-based, PC12, CRE-LacZ reporter, unstimulated (AID 1145). To be noted: no forskolin, luminescence, 4.5 h, higher = more signal, called active from +8 up or from −8 down.
Test [14] can be described thus: CREB reporter modulators under forskolin, primary screen, cell-based, PC12, CRE-LacZ reporter, forskolin-stimulated (AID 1146).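 Also: PC12 cells with 6xCRE LacZ reporter stimulated by forskolin 10 µM; beta-galactosidase reporter signal reflecting CREB driven transcription.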 To be noted: luminescence, 4.5 h, higher = more signal, called active from +8 up or from −8 down.
Test [15] has as its target Streptavidin (Streptomyces avidinii) (UniProt P22629). The test can be described thus: streptavidin binders on small-molecule microarray, primary screen, artefact control for SMM compound annotation, biophysical, 635/667 nm fluorescence (AID 1147).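 Also: signal reflects streptavidin binding to arrayed compounds as a control protein.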 Conditions: streptavidin binding, higher = more signal.
The nature of test [16]: small-molecule binders of probe aInhba, primary screen, biochemical, small-molecule microarray, 635/667 nm fluorescence (AID 1148).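 Also: score merges 667nm spot fluorescence with signal-to-noise for antibody binding to printed compounds.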 Conditions: higher = more signal.
Test [17] addresses Torsin-1A (Homo sapiens) (UniProt O14656). The test can be described thus: torsin A binders from cell lysate, primary screen, small-molecule microarray, wild-type, 635/667 nm (AID 1149). Conditions: COS7 hTOR1A-WT lysate, 635 nm fluorescence, higher = more signal.
Test [18] shares this target. The test can be described thus: small-molecule binders of mutant TOR1A in lysate, primary screen, cell lysate, small-molecule microarray, COS7 lysate, 635/667 nm fluorescence (AID 1150).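 Also: score pools 667 nm emission and signal to noise measuring lysate protein binding.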 To be noted: COS7 hTOR1A mutant lysate, 635 nm fluorescence, higher = more signal.
In test [19] the test system is Sonic hedgehog protein (Shh). The test can be described thus: small-molecule binders of Shh protein, primary screen, biochemical, small-molecule microarray, 635/667 nm fluorescence (AID 1151).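 Also: Shh protein binding to compounds spotted on small-molecule microarray slides; score combines spot fluorescence intensity with signal-to-noise across triplicate slides.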 To be noted: small-molecule microarray binding, 635 nm fluorescence; higher = more signal.

Where “and” joins values, the source holds several entries; their conditions need not be identical. Equal entries are not always repeated. Calls of active or inactive are those of the source. Unless noted, no rule for the calls is given here.

Sequence of Streptavidin (Streptomyces avidinii) (P22629 whole entry, looked up): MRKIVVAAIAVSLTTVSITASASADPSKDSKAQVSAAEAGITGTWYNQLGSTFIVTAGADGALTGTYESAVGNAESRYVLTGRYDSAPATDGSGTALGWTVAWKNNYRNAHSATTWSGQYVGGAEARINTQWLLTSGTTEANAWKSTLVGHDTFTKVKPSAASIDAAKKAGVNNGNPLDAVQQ
Sequence of Torsin-1A (Homo sapiens) (O14656 whole entry, looked up): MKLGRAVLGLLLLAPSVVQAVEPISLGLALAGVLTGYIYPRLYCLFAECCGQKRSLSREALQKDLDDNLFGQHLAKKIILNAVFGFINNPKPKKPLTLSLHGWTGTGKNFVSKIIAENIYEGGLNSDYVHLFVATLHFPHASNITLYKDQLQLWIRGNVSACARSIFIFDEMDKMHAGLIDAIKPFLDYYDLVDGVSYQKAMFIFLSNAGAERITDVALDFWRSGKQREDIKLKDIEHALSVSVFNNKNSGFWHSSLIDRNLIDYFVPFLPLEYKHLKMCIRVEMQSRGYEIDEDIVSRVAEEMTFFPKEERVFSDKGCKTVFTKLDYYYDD

As to `CCC[C@@H]1C[C@@]1(CCC)[C@@H](NC(=O)c1ccc(-c2ccccc2)cc1)c1cccc(Cl)c1`, the composite z-score in test [1] is -0.844 and 1.8; in test [2], -0.817 and 0.53; in test [3], 0.589 and 0.541; in [4], -0.427 and 0.367; in test [5] it was -0.0957 and 0.115; in [6], -0.817 and -0.244. Besides, the composite z-score with Lefty1 is -0.16 and -0.268; in [8], -0.463 and 0.469; in [10], 0.585 and -0.0434; in test [15], -0.475 and 0.378; in [16] it was 1.13 and -0.0011; in the test with Torsin-1A (Homo sapiens) [17] it was 0.286 and -0.411. Further, the composite z-score with Torsin-1A (Homo sapiens) [18] was 0.322 and 0.104; in [19], -0.032 and -0.684. Further, the z-score is 0.122 and 1.45 in [7]; 1.01 (inactive) and 1.76 (inactive) in test [9]; -2.34 (inactive) and -1.18 (inactive) in test [11]; -0.439 (inactive) and -0.623 (inactive) in test [12]; 0.394 (inactive) and -0.568 (inactive) in [13]; 0.0069 (inactive) and -0.151 (inactive) in test [14].

In the case of `C=CCN(C(=O)C1N(c2c(Cl)cccc2CO)C(=O)C2C(C(=O)O)C3C=CC21O3)c1ccc(OC)cc1` (stereo not given), the composite z-score in test [1] is 0.0132 and -1.11; in test [2], -0.52 and -1.47; in [3], -0.542 and -1.13; in test [4], -0.79 and -1.58; in test [5] it was -1.08 and -1.26; in test [6] it was -1.37 and -1.76. Also, the composite z-score in the test with Lefty1 was -2.14 and -2.24; in test [8], 0.174 and -1.28; in test [10] it was -0.898 and -0.782; in [15], -1 and -1.55; in test [16], -0.874 and -0.379; in the test with Torsin-1A (Homo sapiens) [17], -2.69 and -1.75. In addition, the composite z-score is -1.94 and -1.61 with Torsin-1A (Homo sapiens) [18]; -1.22 and -0.893 in [19]. Further, the z-score was -1.09 and 1.22 in [7]; 1.4 (inactive) and -1.32 (inactive) in [9]; -0.443 (inactive) and -0.172 (inactive) in [11]; -0.927 (inactive) and -0.513 (inactive) in test [12]; -0.623 (inactive) and 0.0645 (inactive) in test [13]; -0.297 (inactive) and -0.684 (inactive) in test [14].

`C=CCN(C(=O)C(c1cccs1)N(C(=O)/C=C\C(=O)O)C(C)(C)CO)c1ccc(OC)cc1` (stereo not given): the composite z-score in test [1] is -1.01 and -0.0442; in test [2], -0.392 and -0.41; in [3], -0.675 and 1.18; in test [4], -0.809 and -1.04; in test [5], -1.7 and -1.17; in [6], -0.855 and -0.862. The composite z-score in the test with Lefty1 was -1.22 and -0.566; in [8], -0.747 and -0.0298; in test [10] it was -0.0325 and -0.446; in test [15] it was -1.19 and -0.56; in [16], -0.061 and -0.0371; with Torsin-1A (Homo sapiens) [17], -1.58 and -0.301. The composite z-score in the test with Torsin-1A (Homo sapiens) [18] was -0.269 and 1.24; in test [19], -0.763 and -0.121. Further, the z-score in test [7] is 1.11 and 1.74; in test [9], -2.86 (inactive) and -5.74 (inactive); in test [11], -1.8 (inactive) and -0.679 (inactive); in test [12] it was -1.09 (inactive); in test [13], -0.488 (inactive) and -0.619 (inactive); in [14], -1.07 (inactive) and 0.149 (inactive).

Consider `C=CCN(CCCC)C(=O)C1N(c2c(Cl)cccc2CO)C(=O)C2C(C(=O)O)C3C=CC21O3` (stereo not given), for which the composite z-score in [1] is -1.86 and 1.18; in test [2], -1.93 and -0.108; in test [3], -0.983 and 0.896; in [4], -1.58 and -2.29; in test [5], -1.71 and -0.64; in [6], -1.09 and -1.49. Also, the composite z-score is -2.11 and -0.973 with Lefty1; -1.16 and -0.0139 in test [8]; -0.77 and -0.986 in test [10]; -1.03 and -2 in [15]; -0.231 and 0.72 in test [16]; -1.67 and 1.69 in the test with Torsin-1A (Homo sapiens) [17]. The composite z-score with Torsin-1A (Homo sapiens) [18] is -0.696 and 0.827; in test [19], -0.979 and -1.17. Besides, the z-score in test [7] is -1 and -0.998; in [9] it was 0.758 (inactive) and 1.51 (inactive); in [11], -0.0286 (inactive) and -0.784 (inactive); in [12], 0.0942 (inactive) and -2.19 (inactive); in [13], -0.887 (inactive) and -1.3 (inactive); in [14] it was -0.718 (inactive) and -0.285 (inactive).
